MITF inh = blocks human microphthalmia-associated transcription factor. AID 1259374. 0.91% of 650,000 active. O75030. inhibition, % at 2.6 µM. AlphaScreen MITF homodimerization, bead proximity signal; in the data active = inhibition above about 50%
GPR151 activ = activates the human receptor GPR151. Q8TDV0. PathHunter beta-arrestin GPR151 cells, luminescence. activation, % at 11.2 µM. 1% of 650,000 active. AID 1508602; in the data active = activation above about 4.9%
FBW7 act = human FBW7 E3 ligase activation, primary screen; Q969H0; AlphaScreen FBW7–phospho-cyclin E peptide binding, activator screen; normalized activity (activation), % at 26.1 µM; 0.13% of 650,000 active; AID 1259310; in the data active = normalized activity above about 1.9%;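 note: purified mutant Fbw7 with reduced substrate affinity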
Target sequence (Q969H0 whole entry, looked up): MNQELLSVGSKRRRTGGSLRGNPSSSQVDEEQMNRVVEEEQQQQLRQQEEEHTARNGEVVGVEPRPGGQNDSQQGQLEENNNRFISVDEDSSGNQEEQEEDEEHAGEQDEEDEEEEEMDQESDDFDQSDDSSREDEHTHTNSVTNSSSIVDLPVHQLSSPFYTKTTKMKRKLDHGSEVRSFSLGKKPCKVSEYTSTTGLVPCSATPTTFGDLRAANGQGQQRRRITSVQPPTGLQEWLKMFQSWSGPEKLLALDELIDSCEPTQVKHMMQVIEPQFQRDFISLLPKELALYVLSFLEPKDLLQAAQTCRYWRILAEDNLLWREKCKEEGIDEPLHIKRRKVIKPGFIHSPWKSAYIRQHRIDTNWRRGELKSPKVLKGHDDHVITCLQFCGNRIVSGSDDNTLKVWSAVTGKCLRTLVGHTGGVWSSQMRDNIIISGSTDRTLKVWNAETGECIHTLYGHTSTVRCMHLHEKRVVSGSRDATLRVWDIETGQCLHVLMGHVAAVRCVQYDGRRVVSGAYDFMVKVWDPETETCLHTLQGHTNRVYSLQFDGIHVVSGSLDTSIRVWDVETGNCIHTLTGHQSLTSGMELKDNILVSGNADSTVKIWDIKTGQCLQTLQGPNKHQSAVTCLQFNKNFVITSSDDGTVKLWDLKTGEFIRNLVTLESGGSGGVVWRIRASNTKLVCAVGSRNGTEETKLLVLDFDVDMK
TEAD-YAP inh = TEAD-YAP interaction inhibition; HEK-TIYL cells, TEAD-Gal4/YAP UAS-luciferase luminescence; inhibition, % at 9.12 µM; 1.4% of 640,000 active; in the data active = inhibition above about 32%
Each line names hits and unclear results; the compound was inactive in the other large screens. A selection: hits, their analogues and other compounds. The true share with any hit is near 3.4%.

CCc1cc2c(=O)c(-c3ccc4c(c3)OCCCO4)coc2cc1OC(=O)c1ccco1	TEAD-YAP inh 44
CC(C)c1ccccc1C=NCC(=O)O	FBW7 act 2.2
Cn1c(Nc2nc(Nc3ccc(N4CCOCC4)cc3)c3ncn(-c4ccsc4)c3n2)nc2ccccc21	TEAD-YAP inh 35
OCC1CCCN1c1nc(NCCN2CCOCC2)c2ncn(-c3ccsc3)c2n1 (configuration not stated)	TEAD-YAP inh 61
CC(=O)OC1c2cc(C)ccc2NC(c2ccc(F)cc2)C1(C)C (configuration not stated)	TEAD-YAP inh 34
Cc1ccc(-c2noc(CNC(=O)COc3ccc(C)cc3C)n2)cc1	none
CN1CCN(c2ccnc3c(-c4ccc(Cl)cc4)cnn23)CC1	none
Fc1ccc(-c2nsc3c(N4CCOCC4)ncnc23)cc1	TEAD-YAP inh 68
CCCNc1nc(Nc2ccc(-n3ccnc3)cc2)nc2c1ncn2-c1ccsc1	TEAD-YAP inh 51
O=C(Nc1ccc(O)cc1)c1ccc2ccccc2c1	TEAD-YAP inh 47
NNC(=O)c1cccc(-n2ncc3cc(Nc4ccccc4F)ccc32)c1	none
CC1=C(C(=O)OCCOc2ccccc2)C(c2coc3ccc(Cl)cc3c2=O)C2=C(CCCC2=O)N1 (configuration not stated)	none
O=C(NCCc1ccc(O)cc1)c1cc(N2CCN(Cc3ccc4c(c3)OCO4)CC2)nc2ccccc12	TEAD-YAP inh 48
O=C(N/C(=C/c1ccccc1O)C(=O)N1CCCCC1)c1ccccc1	TEAD-YAP inh 74.0
Cc1ncn(-c2ccc(Nc3ncc(C)c(Nc4ccccc4C(N)=O)n3)cc2)n1	TEAD-YAP inh 87.5
CSc1nc(-c2ccc(Cl)cc2)cn1CCc1ccccc1	none
CNC(=O)c1ccc2c(c1)N=C(C)c1cc(Cl)ccc1S2	none
Cc1cccc(NC(=O)c2sc3ncn(CC(=O)N4CCCC(C)C4)c(=O)c3c2C)c1 (configuration not stated)	none
COc1cccc(N2C(=O)NC(=O)/C(=C/c3ccc([N+](=O)[O-])o3)C2=O)c1	MITF inh 67
Cc1sc2nc(-c3cccnc3)nc(NCCSCc3ccco3)c2c1C	TEAD-YAP inh 68
CC(C)C[C@H]1NC(=O)[C@@H]2C[C@H](NC(=O)c3cc(F)ccc3F)CN2C1=O	none
CC(C)c1ccc2nc(SCC(=O)N3CC(=O)Nc4ccccc43)c(C#N)cc2c1	none
CCn1c(=O)[nH]c2c(C(N)=O)nc(-c3ccc(Cl)cc3)nc21	none
COc1ccc(/C=C2\SC(=O)NC2=Nc2ccccc2)c(OC)c1	TEAD-YAP inh 47
Cc1oc2cc(OS(C)(=O)=O)ccc2c(=O)c1-c1ccc(Br)cc1	TEAD-YAP inh 34
CCOc1ccc(C(=O)n2nc(N)c3cc4cc(OC)ccc4nc32)cc1	TEAD-YAP inh 38
Oc1ccc(CCNc2cc(Nc3cnccn3)ncn2)cc1	TEAD-YAP inh 45.5
CN1CCC(=NNC(=O)c2cc(O)c(O)c(O)c2)CC1	MITF inh 83
O=S(=O)(NCc1ccc2c(c1)OCO2)c1ccc(Cc2ccc(S(=O)(=O)NCc3ccc4c(c3)OCO4)cc2)cc1	TEAD-YAP inh 38
CC(=O)c1ccccc1-c1ccc2c(c1)CC(CNC(=O)c1ccc3c(c1)OCCO3)O2 (configuration not stated)	TEAD-YAP inh 36.6
c1ccc(CCNc2c3c(nc4ccccc24)CCC3)cc1	TEAD-YAP inh 38.8
CCOC(=O)c1ccc(Nc2c(N)c(=O)oc3ccccc23)cc1	TEAD-YAP inh 51.9
Cc1ccc(N(CC(=O)N2CCCCC2)S(C)(=O)=O)cc1	none
Brc1ccc(-c2csc(-c3cc4c(ccc5ccccc54)oc3=Nc3ccccc3)n2)cc1	none
CC(=O)NC(c1cccs1)c1cc([N+](=O)[O-])c2cccnc2c1O (configuration not stated)	MITF inh 79
COc1ccc(C(=O)n2nc(N)c3cc4cc(OC)ccc4nc32)cc1	TEAD-YAP inh 44
NC(=O)c1ccc(-c2nc(NCCO)c3ncn(-c4ccccc4)c3n2)cc1	TEAD-YAP inh 64
CC(=O)Nc1ccc(NS(=O)(=O)c2cc3[nH]c(=O)c(=O)[nH]c3cc2C)cc1	none
OC1CCC(Nc2nccc(NCc3ccccc3)n2)CC1 (configuration not stated)	none
C#CCn1c(=NC(=O)C2COc3ccccc3O2)sc2cc(OC)c(OC)cc21 (configuration not stated)	TEAD-YAP inh 35
COC(=O)C1=CNC=C(C(=O)OC)C1c1cc(OC)ccc1OC	none
COc1cccc(-c2cnc3[nH]c(=O)n(C4CCCC4)c3n2)c1	none
COc1cccc(-n2c(SCC(=O)Nc3ccc(C)cc3)nc3n[nH]c(C)c3c2=N)c1	none
Ic1ccc(OCCCCN2CCNCC2)cc1	none
CC(=O)N1C(=O)/C(=C/C(=O)c2ccccc2)c2ccccc21	none
COc1cc(Nc2nc(Nc3cccc(N(C)C)c3)ncc2C)cc(OC)c1OC	TEAD-YAP inh 54
CCCCOc1ccc(C(=O)Nc2cccc(O)c2)cc1	TEAD-YAP inh 82
CN(C)c1nc(Nc2ccc(F)cc2)c2cnn(C)c2n1	none
O=C1c2ccc([N+](=O)[O-])cc2C(=O)N1c1ccc(-c2nc3ccccc3s2)cc1	none
COc1ccc(CN2C(=O)C(=O)c3cc(Br)ccc32)cc1	TEAD-YAP inh 64
CCCNc1nc(Nc2cc(OC)c(OC)c(OC)c2)nc2c1ncn2-c1ccsc1	none
CCOc1ccc(N(C(C)C(=O)Nc2ccccc2OCC)S(C)(=O)=O)cc1 (configuration not stated)	TEAD-YAP inh 54
C=CCN1/C(=C/c2cccc[n+]2C)Sc2ccccc21	TEAD-YAP inh 77
CCOC(=O)c1cnc2c(C)cc(Cl)cc2c1Nc1cc(Cl)ccc1OC	none
O=C(Cc1ccc(-n2cccc2)cc1)NCc1ccc(F)cc1	TEAD-YAP inh 60
Cc1ccc(-c2nc3cc(Cl)ccc3c(=O)o2)cc1C	none
O=C(NCCNC(=O)c1ccc(C(F)(F)F)cc1)c1ccc(C(F)(F)F)cc1	none
N#Cc1ccccc1NC(=O)CSc1nnc(-c2ccccc2)o1	none
Cn1ccc(N2C(=O)c3cccc4c([N+](=O)[O-])ccc(c34)C2=O)n1	none
CSc1ccc(Cc2nnc(NC(=O)c3cc(C)oc3C)o2)cc1	none
CC(C)(C)C(=O)Nc1sccc1C#N	none
Cn1nccc1C(=O)NNC(=O)c1nnn(-c2nonc2N)c1-c1ccccc1	none
COC(=O)c1cc(S(=O)(=O)N2CCN(c3cc(Cl)ccc3C)CC2)cn1C	none
COCc1c(C#N)c(Sc2nnc(N)s2)nc(C)c1[N+](=O)[O-]	MITF inh 55.4
COc1ccc(CCNC(=O)Cn2nc3c4ccccc4nc(C(C)C)n3c2=O)cc1OC	none
CC(=O)N/C(=C\c1ccccc1)C(=O)NC(=S)Nc1ccccc1O	none
CCCc1oc2ccc(NS(=O)(=O)c3ccc(Br)cc3)cc2c1C(=O)OCC	TEAD-YAP inh 42
COc1ccc(CNC(=O)N2CCN(Cc3nc4ccccc4n3C)CC2)cc1	none
COc1cc(N2CCOCC2)ccc1C=O	none
O=C(CCCN1C(=O)/C(=C/c2ccc3c(c2)OCO3)SC1=S)Nc1ccccc1O	none
COc1ccc(/C=C/c2nc3ccccc3s2)cc1S(=O)(=O)N1CCOCC1	none
